From the supplement of paper PMC4894684
Counter-ions that a name gives are not always drawn. ± gives the standard deviation of the averaged measurements.

What follows are compounds tested on Toxoplasma gondii RH (in HFF) (assay: parasite growth relative to the screen mean (all compounds = 100%); higher = less inhibition of parasite growth). Conditions: 5 µM; 72 h; oxygen 21 %.
Outline: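 Library compounds, held as 10 mM DMSO stocks, were pinned to 5 µM final onto confluent human foreskin fibroblasts in 96-well plates. The cells were infected within 2 h with RH β-Gal–GFP Toxoplasma (MOI 1:5), grown 72 h at 21% O2, and assayed for parasite number by CPRG β-Gal using in-plate standard curves. Growth is reported relative to the screen mean, in which all compounds = 100%, averaged over two screens, and CellTiter-Blue checked uninfected host-cell viability.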

Structure (SMILES)	parasite growth [%]
CN=c1nc(-c2ccccc2)n(-c2ccccc2)s1	127 ± 29
CCCOc1ccccc1-c1nc2[nH]nnc2c(=O)[nH]1 [Zaprinast]	98.3 ± 14
CCOc1ccc(Nc2nc(-c3c(C)nc4ccccn34)cs2)cc1	127 ± 44
CC[C@H](C)C(=O)O[C@H]1C[C@H](O)C=C2C=C[C@H](C)[C@H](CC[C@@H](O)C[C@@H](O)CC(=O)O)[C@H]21 [Pravastatin sodium salt]	127 ± 9.5
COCCOC(=O)C1=C(C)NC(C)=C(C(=O)OC/C=C/c2ccccc2)C1c1cccc([N+](=O)[O-])c1 (stereo not drawn) [Cilnidipine]	27.9 ± 21
O=C(c1ccc(Nc2nccc(-c3cc4ccccc4s3)n2)cc1)N1CCC(N2CCCC2)CC1	< 0
COc1cc2c(cc1O)CC[C@@H]1[C@@H]2CC[C@]2(C)[C@@H](O)CC[C@@H]12 [2-Methoxyestradiol]	174 ± 46
O=C(/C=C/c1c(C(=O)O)[nH]c2cc(Cl)cc(Cl)c12)Nc1ccccc1 [Gavestinel]	114 ± 17
C=CC(=O)c1ccc2ccccc2c1	70.4 ± 7.8
CS(=O)(=O)c1ccc(Cn2c3c(c4cc(F)cc(F)c42)CCCC3CC(=O)O)cc1 (stereo not drawn)	120 ± 6.7
O=C(O)C1=CCCNC1 [Guvacine hydrochloride]	132.34 ± 0.044
O=C1NN(C(=O)Nc2ccc(Br)cc2)[C@@H](c2ccccc2)[C@@H]1c1ccccc1	124.5 ± 1.1
NC(=O)OCC(COC(N)=O)c1ccccc1 [Felbamate]	85.9 ± 60
O=C(O)Cc1cccc(OCCCN(Cc2cccc(C(F)(F)F)c2Cl)CC(c2ccccc2)c2ccccc2)c1 [GW 3965 hydrochloride]	105 ± 15
Clc1cccc(Cl)c1NC1=NCCN1 [Clonidine hydrochloride]	153 ± 28
CCC(CC)(CC(=O)Nc1cccc(/C=C/c2nc(C3CCC3)cs2)c1)C(=O)O [Cinalukast]	115 ± 12
CC(=O)NNC(=O)N1Cc2ccccc2Oc2ccc(Cl)cc21	136 ± 40
O=[N+]([O-])c1cc(Cl)ccc1S(=O)(=O)N1CCN(Cc2ccccc2)CC1	130 ± 24
COc1cc(CNC(=O)CCCC/C=C/C(C)C)ccc1O [(E)-Capsaicin]	135 ± 14

Structure (SMILES)	parasite growth [%]
NC(C(=O)O)c1ccc(C(=O)O)c(C(=O)O)c1 (stereo not drawn)	141 ± 3
CC(C)(Sc1ccc(CCN(CCCCC2CCCCC2)C(=O)NC2CCCCC2)cc1)C(=O)O	87.9 ± 17
CC1CCN(CCCC(=O)c2ccc(F)cc2)CC1 [Melperone hydrochloride]	126 ± 12
CCOC(=O)C1=C(COCCN)NC(C)=C(C(=O)OC)C1c1ccccc1Cl (stereo not drawn) [Amlodipine besylate]	87.9 ± 30
NCCNC(=O)c1ccc(Cl)cn1 [Lazabemide hydrochloride]	109 ± 28
CCCCCCCCCCCCCCCC(=O)O[C@H](CC(=O)O)C[N+](C)(C)C (racemic) [(±)-Palmitoylcarnitine chloride]	108 ± 22
COc1ccc(CCN(C)CCc2ccc(OC)c(OC)c2)cc1OC [YS-035 hydrochloride]	136 ± 23
O=C(/C=C/c1ccccc1)NC(NC(=S)Nc1cccc2cccnc12)C(Cl)(Cl)Cl (stereo not drawn) [Salubrinal]	86.2 ± 17
CCC(C)N(C)C(=O)c1cc2ccccc2c(-c2ccccc2Cl)n1 (stereo not drawn)	85.5 ± 33
Cc1cc(I)ccc1Nc1c(C(=O)NOCC2CC2)cc(F)c(F)c1F	107 ± 21
Cc1ccccc1N1CCN(S(=O)(=O)C[C@]23CC[C@H](C[C@@H]2NC(=O)[C@@H](N)CCS(C)(=O)=O)C3(C)C)CC1 [L-368,899 hydrochloride]	161 ± 16
Nc1c(Br)cc(Br)cc1CN[C@H]1CC[C@H](O)CC1 [Ambroxol hydrochloride]	136 ± 3.2
O=c1cc(-c2ccc(O)cc2)oc2cc(O)cc(O)c12 [Apigenin]	102 ± 21
c1ccc(CN(CC2=NCCN2)c2ccccc2)cc1 [Antazoline hydrochloride]	114 ± 25
N#Cc1ccc(NCCNCC(=O)N2CCC[C@H]2C#N)nc1 [NVP DPP 728 dihydrochloride]	81.5 ± 3.9
O=c1nc2ccccc2c2n1CC(CN1CCN(c3ccccc3)CC1)N2 (stereo not drawn)	120 ± 2.4
Cc1c(C(=O)NN2CCCCC2)nn(-c2ccc(Cl)cc2Cl)c1-c1ccc(I)cc1	45.2 ± 3
CN1[C@@H](CC(=O)c2ccccc2)CCC[C@H]1C[C@H](O)c1ccccc1 [Lobeline hydrochloride]	179 ± 40
COc1cc(NC(=O)c2ccccn2)ccc1Cl	91.2 ± 30
